This passage reports cytotoxicity call results from the antibiotic and cytotoxicity screens of Wong et al. (2023).

Screen size: about 39,000 compounds; about 1,500 (3.8%) were called active. Many of the other results were omitted from the sample, so actives are more common in it than they were.

For this assay, the system named is HSkMC (human skeletal muscle cells). The experiment in a line: cytotoxicity call (relative viability < 0.9). To be noted: 10 µM.
In the case of `NCc1nncn1-c1ccc(F)cc1`, the cytotoxicity call is “inactive”.
Regarding `C=CCC[C@@H](Cc1ccc(F)cc1)C(=O)O[C@H](CNC(=O)[C@H](CC=C)CC(=O)N(CCO)Cc1ccccc1)c1ccccc1`, the cytotoxicity call was “inactive”.
As to `CC(C)NC(=O)N(C)C[C@@H]1Oc2ccc(NS(=O)(=O)c3cn(C)cn3)cc2C(=O)N([C@@H](C)CO)C[C@@H]1C`, the cytotoxicity call was “inactive”.
For the compound `CCc1ccccc1C(=O)N1CCC[C@@H](Cn2cc(C(C)(C)N)nn2)C1`, the cytotoxicity call was “inactive”.
For `COc1ccc(cc1)S(=O)(=O)N1C[C@]2(C1)CN([C@@H](CO)c1c2c2ccc(cc2n1C)OC)C(=O)CN(C)C`, the cytotoxicity call is “inactive”.
The value for `C[C@@H]1CN([C@@H](C)CO)C(=O)c2cccc(NC(=O)Nc3ccc(C(F)(F)F)cc3)c2O[C@H]1CN(C)Cc1ccc(C(F)(F)F)cc1` was “inactive”.
With `Cn1c(C(=O)N[C@H](CO)Cc2c[nH]c3ccccc23)cc(=O)n(C)c1=O`, the cytotoxicity call is “inactive”.
Consider `CC(C)(C)S(=O)N1Cc2cc(C(=O)NCc3ccc4c(c3)OCO4)nc(-c3cccc(C#CCC4CCCC4)c3)c2[C@@H]1CCO` (some centres undefined), for which the cytotoxicity call is “inactive”.
For `C[C@H](CO)N1C[C@H](C)[C@@H](CN(C)C(=O)C2CCCCC2)OCCCC[C@H](C)Oc2ccc(NC(=O)Cc3ccccc3)cc2C1=O`, the cytotoxicity call is “inactive”.
In the case of `C[C@H](CO)N1C[C@H](C)[C@@H](CN(C)S(=O)(=O)c2ccc(F)cc2)OCCCC[C@H](C)Oc2ccc(NC(=O)c3ccccc3)cc2C1=O`, the cytotoxicity call is “inactive”.
As to `COc1ccc(NC(=O)N(C)C[C@H]2OCCCC[C@H](C)Oc3ccc(NC(=O)Nc4ccc(C(F)(F)F)cc4)cc3C(=O)N([C@@H](C)CO)C[C@@H]2C)cc1`, the cytotoxicity call was “inactive”.
For `C[C@H](CO)N1C[C@H](C)[C@H](CN(C)Cc2ccc(Oc3ccccc3)cc2)Oc2ccc(NC(=O)Nc3ccc(C(F)(F)F)cc3)cc2CC1=O`, the cytotoxicity call is “active”.
In the case of `COc1nc(N)nc2c1ncn2[C@@H]1O[C@H](CO)[C@@H](O)[C@@H]1O`, the cytotoxicity call is “inactive”.
Regarding `Cc1ccc2c(c1)c1nc3ccccc3nc1n2Cc1ccccc1`, the cytotoxicity call is “inactive”.
The value for `C=CCC[C@H](Cc1ccc(F)cc1)C(=O)O[C@H](CNC(=O)[C@@H](CC=C)CC(=O)N[C@H](CO)Cc1ccccc1)c1ccccc1` was “active”.
With `C[C@@H]1CCCCO[C@@H](CN(C)C(=O)C2CCCCC2)[C@H](C)CN([C@@H](C)CO)C(=O)c2cc(NC(=O)Nc3ccccc3)ccc2O1` the entry was “inactive”.
For `CNC(=O)C[C@@H]1CC[C@@H]2[C@H](COC[C@H](O)CN2C(=O)Nc2cccc(OC)c2)O1`, the cytotoxicity call was “inactive”.
Take `C[C@@H]1CCCCO[C@H](CN(C)S(=O)(=O)c2cccs2)[C@H](C)CN([C@@H](C)CO)C(=O)c2cc(NC(=O)c3ccccc3)ccc2O1`: the cytotoxicity call was “inactive”.
On to `C[C@H](CO)N1C[C@H](C)[C@H](CN(C)Cc2ccc(Cl)c(Cl)c2)Oc2ccc(NS(=O)(=O)c3ccccc3)cc2C1=O`, for which the cytotoxicity call is “inactive”.
Take `COc1ccccc1CN1C[C@@H](C)[C@H](OC)CN(C)C(=O)c2cc(NC(=O)Nc3ccccc3OC)ccc2OC[C@H]1C`: the cytotoxicity call is “inactive”.
With `C=CC(C)(O)CCC=C(C)C` (centres undefined) the entry was “inactive”; with `CC(C)(C(=O)O)c1ccc([C@@H](O)CCCN2CCC(C(O)(c3ccccc3)c3ccccc3)CC2)cc1`, “inactive”.
Consider `CC1(C)CC(=O)c2c(C(F)(F)F)nn(-c3ccc(C(N)=O)c(O[C@H]4CC[C@H](N)CC4)c3)c2C1`, for which the cytotoxicity call is “inactive”.
With `C[C@@H]1CN([C@H](C)CO)C(=O)c2cccc(NC(=O)Nc3ccc(C(F)(F)F)cc3)c2O[C@@H]1CN(C)Cc1ccc(Oc2ccccc2)cc1` the entry was “active”; with `C[C@H](CO)N1C[C@H](C)[C@@H](CN(C)CC2CCCCC2)Oc2ccc(NC(=O)Nc3ccc(F)cc3)cc2CC1=O`, “inactive”.
`C[C@H]1CN([C@@H](C)CO)C(=O)c2cccc(NC(=O)Nc3ccc(C(F)(F)F)cc3)c2O[C@@H]1CN(C)S(=O)(=O)c1ccc(Cl)cc1`: the cytotoxicity call is “active”.
Consider `COc1ccc(S(=O)(=O)Nc2ccc3c(c2)C(=O)N([C@H](C)CO)C[C@@H](C)[C@@H](CN(C)Cc2ccc(Cl)c(Cl)c2)OCCCC[C@H](C)O3)cc1`, for which the cytotoxicity call was “active”.
Consider `C[C@@H]1CN([C@H](C)CO)C(=O)Cc2cc(NC(=O)Nc3ccc(F)cc3)ccc2O[C@@H]1CN(C)Cc1ccc(-c2ccccc2)cc1`, for which the cytotoxicity call is “inactive”.
`COc1ccc(NC(=O)Nc2ccc3c(c2)CC(=O)N([C@H](C)CO)C[C@@H](C)[C@@H](CN(C)Cc2ccc(Cl)c(Cl)c2)O3)cc1`: the cytotoxicity call was “active”.
With `Cc1noc(C)c1S(=O)(=O)Nc1ccc2c(c1)CC(=O)N([C@@H](C)CO)C[C@H](C)[C@@H](CN(C)CC1CC1)O2`, the cytotoxicity call was “inactive”.
The value for `C[C@@H]1CN([C@@H](C)CO)C(=O)c2cccc(NS(=O)(=O)c3ccc(Cl)cc3)c2O[C@@H]1CN(C)Cc1ccc(-c2ccccc2)cc1` was “active”; that for `C[C@H](CO)N1C[C@H](C)[C@H](CN(C)Cc2ccccc2C(F)(F)F)OCc2ccccc2-c2ccccc2C1=O` was “active”.
Consider `CO[C@H](CN(C)C(=O)c1ccc2c(c1)OCO2)[C@@H](C)CN([C@H](C)CO)S(=O)(=O)c1ccc(C)cc1`, for which the cytotoxicity call was “inactive”.
In the case of `C[C@H]1CN([C@@H](C)CO)C(=O)c2cccc(NS(=O)(=O)c3ccc(Cl)cc3)c2O[C@@H]1CN(C)Cc1ccc(C(F)(F)F)cc1`, the cytotoxicity call was “inactive”.
The value for `C[C@@H]1CN([C@@H](C)CO)C(=O)c2cccc(NC(=O)NC3CCCCC3)c2O[C@@H]1CN(C)C(=O)Nc1ccc(C(F)(F)F)cc1` was “active”; that for `CCCn1c(=O)[nH]c2nc(-c3ccc(S(=O)(=O)N4CCN(c5ccc(Cl)cc5)CC4)cc3)[nH]c2c1=O` was “active”.
`CCCCCN1CC=C[C@]23O[C@@H]4/C=C/CCC(=O)N(C)[C@H](C)[C@@H](c5ccccc5)OC(=O)[C@@H]4[C@H]2C(=O)N(c2ccccc2Cl)[C@@H]3C1=O`: the cytotoxicity call was “inactive”.
With `C[C@H](NC(=O)C[C@@H]1C[C@@H]2c3cc(NC(=O)Nc4ccc(C(F)(F)F)cc4)ccc3O[C@@H]2[C@@H](CO)O1)c1ccccc1` the entry was “inactive”; with `C[C@@H]1CN([C@@H](C)CO)C(=O)c2cc(NC(=O)C3CCCCC3)ccc2O[C@@H]1CN(C)Cc1ccc(C(F)(F)F)cc1`, “inactive”; with `C=CC[C@@H](CC(=O)N[C@@H](CO)Cc1ccccc1)C(=O)NC[C@H](OC(=O)[C@@H](CC=C)Cc1ccc(F)cc1)c1ccccc1`, “inactive”.
Consider `O=C(O)CCN1CCCCCC1=O`, for which the cytotoxicity call is “inactive”.
Consider `COc1ccc(NC(=O)N(C)C[C@@H]2Oc3ccc(NC(=O)Nc4cccc5ccccc45)cc3CC(=O)N([C@H](C)CO)C[C@@H]2C)cc1`, for which the cytotoxicity call was “inactive”.
With `Cc1ccc(OCc2ccc(Cl)cc2)c(C(C)(C)C)c1`, the cytotoxicity call is “inactive”.
For the compound `COc1ccc2c3c([nH]c2c1)[C@H](CO)N(Cc1ccc(cc1)Cl)C[C@]13CCN(CC1)Cc1ccccc1`, the cytotoxicity call is “active”.
In the case of `C[C@H]1CCCCO[C@H](CN(C)C(=O)Nc2ccc(F)cc2)[C@@H](C)CN([C@@H](C)CO)C(=O)c2cc(NS(=O)(=O)c3ccc(F)cc3)ccc2O1`, the cytotoxicity call was “inactive”.
With `CO[C@@H]1CN(C)C(=O)c2ccc(NS(=O)(=O)c3cn(C)cn3)cc2OC[C@H](C)N(CCC(F)(F)F)C[C@H]1C` the entry was “inactive”; with `COC(CN(C)C(=O)c1cn(C)c2ccc(S(=O)(=O)N3CCOCC3)cc2c1=O)OC`, “inactive”.
`COc1ccc(S(=O)(=O)Nc2ccc3c(c2)CC(=O)N([C@H](C)CO)C[C@H](C)[C@@H](CN(C)S(=O)(=O)c2ccccc2)O3)cc1`: the cytotoxicity call was “inactive”.
With `C[C@H](CO)N1C[C@H](C)[C@H](CN(C)S(C)(=O)=O)Oc2ccc(NS(=O)(=O)c3ccc(F)cc3)cc2C1=O`, the cytotoxicity call is “inactive”.
With `C[C@H](CO)N1C[C@H](C)[C@@H](CN(C)S(=O)(=O)c2cccs2)OCCCC[C@H](C)Oc2ccc(NS(=O)(=O)c3ccc(Cl)cc3)cc2C1=O`, the cytotoxicity call was “inactive”.
With `C[C@@H]1CN([C@@H](C)CO)C(=O)c2cccc(NC(=O)C3CC3)c2O[C@@H]1CN(C)Cc1ccc(-c2ccccc2)cc1`, the cytotoxicity call is “inactive”.
Take `C[C@@H]1CCCCO[C@@H](CN(C)CC2CCCCC2)[C@@H](C)CN([C@@H](C)CO)C(=O)c2cc(NC(=O)CCCN(C)C)ccc2O1`: the cytotoxicity call is “inactive”.
With `Cc1noc(C)c1NC(=O)Nc1ccc2c(c1)C(=O)N([C@@H](C)CO)C[C@H](C)[C@@H](CN(C)Cc1ccncc1)OCCCC[C@@H](C)O2` the entry was “inactive”; with `OC[C@H]1O[C@H](n2cnc3cncnc32)[C@@H](O)[C@@H]1O`, “active”; with `C[C@@H]1CCCCO[C@@H](CN(C)Cc2ccc(Cl)c(Cl)c2)[C@@H](C)CN([C@H](C)CO)C(=O)c2cc(N(C)C)ccc2O1`, “inactive”.
`C[C@H](CO)N1C[C@H](C)[C@H](CN(C)Cc2ccc(F)cc2)Oc2ncc(C#Cc3cccnc3)cc2C1=O`: the cytotoxicity call is “inactive”.
On to `Cc1ccc(S(=O)(=O)N[C@@H]2CC[C@H](CC(=O)NCc3ccc(Cl)c(Cl)c3)O[C@H]2CO)cc1`, for which the cytotoxicity call is “inactive”.
As to `COc1ccc(-c2cnc3c(c2)C(=O)N([C@H](C)CO)C[C@H](C)[C@H](CN(C)C(=O)Cc2ccncc2)O3)cc1`, the cytotoxicity call was “inactive”.
Turning to `CCCNC(=O)C[C@H]1CC[C@H]2[C@@H](COc3ccc(NC(=O)Nc4ccc(C#N)cc4)cc3C(=O)N2C)O1`, the cytotoxicity call is “inactive”.
